Here are results for 70 molecules from PubChem BioAssay AID1259343 (VanderVen Lab, College of Veterinary Medicine, Cornell …, 2017).

Each structure is given as a SMILES string. The campaign covered roughly 6,200 compounds. About 2,900 (47%) were called active. The set was probably picked from earlier hits. The list shows a part of the results. Values without a mark were called inactive. Rule as the data show it: active = inhibition above about 50%; inactive = the rest.

This assay is described as follows: Mycobacterium tuberculosis growth inhibition, primary screen (AID 1259343). To be noted: inhibition: at 10 µM, stronger effect = higher value; outcome: 10 uM.
The inhibition is the change of the read-out against control, counted positive when it falls. For `CN(C)P(=Nc1ccc([N+](=O)[O-])cc1Br)(N(C)C)C(C)(C)C`, the inhibition was 11%.
For `O=C(/C=C/c1ccc([N+](=O)[O-])s1)Nc1nnc(C2COc3ccccc3O2)o1` (stereo not given), the inhibition was 101% (active).
The same measure for `CCc1ccc(NC(=O)c2ccc(CN3CCCC3=O)cc2)cc1`: 73.2% (active); for `Cc1ccc(C)c(-c2csc(NC(=O)c3cccs3)n2)c1`: 42.1%; for `Clc1ccc(-c2nc(NCCN3CCOCC3)c3ccc(Cl)cc3n2)cc1`: 47.7%.
Take `Cc1ccc(-c2nc(COc3ccc(C)cn3)co2)cc1`: the inhibition was 58.5% (active).
Take `CCc1c(C)nc(-n2nc(C)cc2NC(=O)c2ccc(OC)cc2OC)[nH]c1=O`: the inhibition is -4.11%.
Next, `COc1ccc(CN(C)C(=O)Nc2ccc(C)cc2)c(OC)c1`: -33.2%; `Fc1cccc(Nc2cc3[nH]c(-c4cccc(F)c4)cc3cn2)c1`: 30.6%.
The same measure for `COc1ccc(C2N=C(c3ccccc3C)NO2)cc1O` (stereo not given): “inactive”.
As for `Cc1c(CN2CCCC(CNC(=O)c3cccs3)C2)[nH]c2ccc(Cl)cc12` (stereo not given), the inhibition is 78.8% (active).
`O=c1oc2c(c(O)c1-c1ccccc1)-c1ccccc1CC2`: the inhibition was 81% (active).
For the molecule `O=C(NN=CC(Br)=Cc1ccccc1)c1cnccn1`, the inhibition is -13.9%.
Consider `Nc1nc(-c2ccc(F)cc2)cs1`, for which the inhibition was 90.4% (active).
Regarding `Cc1cccc(NC(C)c2nnc(-c3cccs3)o2)c1C` (stereo not given), the inhibition is 61.2% (active).
The same measure for `Oc1ccc(C2=CCN(c3nnc(Br)s3)CC2)cc1`: 95.1% (active); for `Cn1ccc(NS(=O)(=O)/C=C/c2ccc(Cl)cc2)n1`: 41.7%.
Consider `c1cnc(N2CCN(Cc3csc(-c4cccs4)n3)CC2)nc1`, for which the inhibition was 40.8%.
As to `COc1ccc(N=C(Nc2ccc(OC)cc2)SC)cc1`, the inhibition was 74.3% (active).
With `Cc1cc(NC(=O)c2cccn(Cc3ccc(Cl)cc3)c2=O)c2ccccc2n1`, the inhibition is 20.7%.
The same measure for `O=C(CCl)Nc1ncc(Cc2ccccc2Cl)s1`: 92.7% (active); for `C(=NNc1ccccc1)c1cnn(-c2ccccc2)c1`: 94.4% (active).
Next, `O=C(NN=CC=Cc1ccccc1)c1cc(C23CC4CC(CC(C4)C2)C3)[nH]n1`: 11.1%.
Next, `c1ccc(-c2cc(Sc3nnc(-c4ccncc4)o3)n3ncnc3n2)cc1`: 102% (active); `COCC(=O)N1CCC(C(=O)Nc2ccc(Oc3ccccc3F)cc2)CC1`: “inactive”.
On to `O=C(NCCc1ccc(F)cc1)C1Cc2ccccc2O1` (stereo not given), for which the inhibition is 70.3% (active).
With `OCCNc1nc(-c2ccccc2)c2cc(Br)ccc2n1`, the inhibition was 3.07%.
The same measure for `COCCCNc1ncnc2c1c(-c1ccccc1)cn2-c1ccc(OC)cc1`: 91.3% (active); for `COCCCCC(=O)Nc1cc(C(F)(F)F)[nH]n1`: 78% (active).
Next, `CCCc1ccc(C(O)c2ncc(-c3ccccc3F)[nH]2)cc1` (stereo not given): 21.1%; `Cc1ccc(CSc2nc(CC(=O)O)cs2)cc1`: 31.9%.
For the molecule `CNC(=O)Cc1noc(-c2cc3c(s2)CCCCCC3)n1`, the inhibition was 43.5%.
Consider `c1cc(NC2CCCCCC2)c2cccnc2c1`, for which the inhibition is 9.23%.
Next, `Cc1nc(C)c(CN2CCC(C(=O)Nc3ccc(-n4cccn4)cc3)CC2)nc1C`: 83.6% (active).
Next, `COc1ccc2oc(=Nc3cccc(C#N)c3)c(-c3nc4ccccc4[nH]3)cc2c1`: -9.36%; `CC1CCN(CC(=O)Nc2ccc([N+](=O)[O-])cc2)CC1`: 8.26%.
As to `O=S(=O)(c1cc(Br)ccc1Br)N1CCC1c1ccccc1` (stereo not given), the inhibition was 77.1% (active).
Turning to `Cc1ccsc1/C=C/c1cc(C(F)(F)F)[nH]c(=O)n1`, the inhibition was 36.8%.
The same measure for `Cn1nc2c(c1NC(=O)c1ccc(Cc3ccccc3)cc1)CCC2`: 83.6% (active); for `CC(C)(C)c1ccc(C(O)c2ncc(-c3ccccc3)[nH]2)cc1` (stereo not given): 13.8%.
Next, `CC(c1ccc(Cl)cc1)N(C)C(=O)c1ccc[nH]1` (stereo not given): -3.09%.
Take `Cn1nc(C(C)(C)C)cc1NC(=O)c1ccc(C(F)(F)F)cc1`: the inhibition is 21.5%.
On to `CC(C)CSc1nnc(-c2cccc([N+](=O)[O-])c2)o1`, for which the inhibition is 97.8% (active).
Next, `Cc1ccc(CSc2nc(CC(=O)NCc3cccs3)cs2)cc1`: 60.2% (active); `CC(C)(C)n1ncc(NCC2CCCc3ccccc32)c(Cl)c1=O` (stereo not given): 22.4%.
As to `O=C(Cc1cc(-c2cc3ccccc3o2)on1)NCc1ccncc1`, the inhibition was 75.1% (active).
`Cc1cc(NC(=O)CNCc2csc(-c3cnccn3)n2)ccc1Cl`: the inhibition is 77.5% (active).
Take `CC(C)c1cc(=O)n2[nH]cc(-c3ccccc3)c2n1`: the inhibition is -1.37%.
Regarding `c1ccc(-c2cc(CSc3nnnn3C3CC3)no2)cc1`, the inhibition is 84.1% (active).
Regarding `CC(NC(=O)c1ccc(Br)o1)C12CC3CC(CC(C3)C1)C2` (stereo not given), the inhibition was 0.12%.
For `CC(C)(C)c1cc2nc(C(=O)O)cc(-c3ccc(Cl)cc3)n2n1`, the inhibition was 83.5% (active).
In the case of `COc1ccc(-n2nnc3c(SCC(N)=O)ncnc32)cc1`, the inhibition is 14.3%.
Next, `CC(=NNc1ccc(C(F)(F)F)cn1)c1ccc2c(c1)Nc1ccccc1S2`: -55.5%; `Cc1ccc(C2=CCN(C(=O)CNC(=O)C3CCCCC3)CC2)cc1`: 93.1% (active); `O=C(CSC1=NS(=O)(=O)c2ccccc2N1)Nc1ccccc1`: 31.9%.
`Cc1ccc(OCC(=O)NC2CCCC(C)C2C)cc1` (stereo not given): the inhibition was 60% (active).
With `O=C(Cc1cc(-c2cc3ccccc3o2)on1)NCCCc1ccccc1`, the inhibition is 93.4% (active).
Next, `CC(=O)/C(=N/Nc1ccc(C)cc1)N1CCOCC1`: 94.7% (active); `CCOCCSc1nnc(C)c2cnn(-c3ccc(C)c(C)c3)c12`: 51.4% (active); `COc1ccccc1-c1c(C)nn2c(NC(C)c3ccccc3)cc(C)nc12` (stereo not given): 5.58%.
For the molecule `Cc1ccc(CN2CCC(C(=O)Nc3ccc(Oc4cccnc4)cc3)CC2)o1`, the inhibition is 61.8% (active).
Next, `C=CCn1c(SCCCC)nc(O)cc1=O`: 33.7%; `O=S(=O)(Nc1ccc(Br)c(C(F)(F)F)c1)c1ccc(F)cc1`: 81.1% (active).
`O=C1N=C2OC=C(C(=O)Nc3ccc(-n4cccn4)cc3)N2CCN1`: the inhibition was 60.6% (active).
Consider `O=S(=O)(Nc1nc2ccccc2s1)c1ccc(Br)s1`, for which the inhibition was 70.2% (active).
For the molecule `Cc1cc(N)n(-c2nc3c(cnn3-c3ccc(C)c(C)c3)c(=O)[nH]2)n1`, the inhibition was 33.8%.
Next, `O=c1cc(-c2ccccc2)oc2cc(O)c(O)cc12`: 95.7% (active).
Next, `CC(C)c1ccc(C2N=C(N)Nc3nc4ccccc4n32)cc1` (stereo not given): 13.8%; `COc1ncc(C(=O)N2CCCC(COc3cccc(F)c3)C2)cn1` (stereo not given): 36.7%; `CN=c1scc(-c2ccco2)n1N=Cc1cc(Br)c(O)c(OC)c1`: 82.5% (active).
